Each structure is given as a SMILES string. Several values for one entry are separate records, joined by “and”; a condition that tells them apart may be missing. Identical values can stand only once. The whole screen tested about 420,000 compounds, of which about 64,000 (15%) were called active. About 27% were inconclusive and are not listed. Calls come from the whole dose curve; as a rule, active = well fitted inhibition curve with a large enough effect; inconclusive = small, poorly fitted or top-dose-only effect; inactive = flat fitted curve, though single readings scatter. Not all results are given here. The source holds several records for some structures; these can differ, active in one and inactive in another.
% is set by controls: 0 for no effect and ±100 for the full control effect; potency is the fitted concentration of half-maximal effect.

The assay in a line: qHTS for Inhibitors of human tyrosyl-DNA phosphodiesterase 1 (TDP1): qHTS in cells in absence of CPT. Note: nearly all actives have a fitted effect of over 55% in size. The conditions noted are these: DT40 Tdp1-/- hTDP1 cells, no CPT, ATP luminescence, 48 h; activity change, negative = growth inhibition: at 46.2 µM (top of the series). In short, it runs like this:
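Growth of hTDP1-complemented DT40 Tdp1-knockout cells is measured by ATP luminescence after at least 48 hr compound exposure at 37 °C, with DMSO substituting for the 20 nM CPT used in the parallel screen.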
Background: qHTS replaces the single test concentration by a dilution series.
Consider `C[C@@H]1CN([C@@H](C)CO)C(=O)c2cc(Br)cnc2O[C@@H]1CN(C)C(=O)C1CCCCC1`, for which the “activity change, negative = growth inhibition” value was -14.5% (inactive). In the case of `CN1CCC(N(C)C(=O)c2ccc(Cl)c(S(=O)(=O)Nc3ccc(Cl)cc3)c2)CC1`, the “activity change, negative = growth inhibition” value is 10.5% (inactive). For the compound `O=C(O)C1C2C=CC(O2)C1C(=O)Nc1ccccn1` (stereo unspecified), the “activity change, negative = growth inhibition” value is -28.6% (inactive). Still for that read-out and setting: as for `COCCn1c(SCC(=O)Nc2nc(C)cs2)nnc1C(C)C`, the figure is -9.21% (inactive); as for `CCCCCCCNc1nc(Cl)nc(NCCO)n1`, -13.2% (inactive); as for `Cc1cccc(N2CC(C(=O)Nc3ccccc3N3CCCC3)CC2=O)c1C` (stereo unspecified), -8.58% (inactive). As for `CC(=O)NNc1cc(=O)c2c(=O)n(C)c(=O)n(C)c2[nH]1`, the “activity change, negative = growth inhibition” value was -2.48% (inactive). `CCc1ccc(-c2nc(SCC(=O)NC3CCCC3)n[nH]2)cc1`: the Potency was 23.1 µM (active). In the case of `CCOC(=O)[C@]12CCC=C1N(Cc1cccc3ccccc13)C(=O)[C@H](CC(=O)NCc1cccc(C(F)(F)F)c1)C2`, the Potency is 23.1 µM (active). `CCOC(=O)COc1cc(OCC(=O)OCC)c2c(=O)cc(-c3ccccc3)oc2c1`: the “activity change, negative = growth inhibition” value is -24.5% (inactive).

As to `Cc1ccc(CNS(=O)(=O)c2ccc(-c3cc(C(F)(F)F)on3)s2)cc1`, the “activity change, negative = growth inhibition” value was -19.5% (inactive). Regarding `O=C(/C=C/c1ccc(Cl)cc1)Nc1ccc(S(=O)(=O)Nc2ncccn2)cc1`, the “activity change, negative = growth inhibition” value is 0.921% (inactive). `O=C(OCCN1CCOCC1)C1(c2ccccc2)CCCCC1`: the Potency result is “inactive and 26.6 µM (active)”. Turning to `CNC(=O)c1ccc2nc(NC(C)=O)sc2c1`, the “activity change, negative = growth inhibition” value was -18.8% (inactive). For the compound `COc1cc(SC#N)ccc1N=Cc1c(C)[nH]n(-c2ccc(C)cc2)c1=O`, the Potency was 3.66 µM (active). Regarding `Cc1cc(C)nc(NC(=O)c2cccc([N+](=O)[O-])c2)c1`, the “activity change, negative = growth inhibition” value was -72.1% (inactive). On to `CCN(CC)CCN(C(=O)c1cc(Cl)sc1Cl)c1nc2cc3c(cc2s1)OCO3`, for which the “activity change, negative = growth inhibition” value was -28.6% (inactive). `Cc1cc(C)nc(NC(=O)/C=C/c2ccc(Cl)cc2)n1`: the “activity change, negative = growth inhibition” value was -8.03% (inactive).

Turning to `Cc1cc(F)ccc1S(=O)(=O)Nc1ccc(C(=O)N(C)Cc2ccco2)cc1`, the “activity change, negative = growth inhibition” value is -6.11% (inactive). Same read-out and setting: as for `CC(C)(C)n1c(=O)[nH]c2c(c1=O)CCC2`, the figure is 5.73% (inactive). With `C[C@@H]1CN(Cc2ccc3c(c2)CN(Cc2ccc(Oc4ncccn4)cc2)CCO3)C[C@H](C)O1`, the “activity change, negative = growth inhibition” value is -22.2% (inactive). Turning to `Cc1c(Cl)cccc1NC(=O)CCS(=O)(=O)c1ccc2c(c1)oc(=O)n2C`, the “activity change, negative = growth inhibition” value was -28.5% (inactive). Regarding `O=C(COC(=O)c1ccccn1)Nc1cccc2ccccc12`, the “activity change, negative = growth inhibition” value was 0.707% (inactive). Consider `Cc1ccsc1C(=O)NCCc1ccco1`, for which the “activity change, negative = growth inhibition” value is -9.2% (inactive). On the same count and under the same terms, with `C[C@]12C=CC(=O)C=C1CC[C@@H]1[C@@H]2C(=O)C[C@@]2(C)[C@H]1CC[C@]2(O)C(=O)CO` the figure was -10.7% (inactive); with `CC1(C)Cc2c(cnn2-c2cccc(F)c2)C(NC(=O)c2cc[n+]([O-])cc2)C1` (stereo unspecified), -4.77% (inactive); with `CCC(C)NC(=O)CSC1=Nc2ccccc2C2=NC(CCC(=O)NCc3ccco3)C(=O)N12` (stereo unspecified), -3% (inactive). Consider `Cc1ccc(CNC(=O)CSc2c3c(nc4cc(Cl)ccc24)CCCC3)cc1`, for which the Potency was 14.6 µM (active). As to `CC(C)NC(=O)NC(=O)COC(=O)c1ccc(NC(=O)CC#N)cc1`, the “activity change, negative = growth inhibition” value was 5.12% (inactive). The same measure, in the same setting: as for `N#Cc1c(NC(=O)C2CCCO2)sc2c1CCCCC2` (stereo unspecified), the figure is -14.4% (inactive).

Take `CCC(=O)Nc1c(C)n[nH]c1C`: the “activity change, negative = growth inhibition” value is -10% (inactive).

Take `COc1ccc(OC)c(C2N(c3ccccn3)C(=O)C3CCCN32)c1` (stereo unspecified): the “activity change, negative = growth inhibition” value was -5.04% (inactive).

In the case of `CCCSC(=S)NC1CCS(=O)(=O)C1` (stereo unspecified), the Potency was 20.6 µM (active). On to `CC1CN(C(=O)CCC(=O)NC2CCN(Cc3ccccc3)CC2)c2ccccc2O1` (stereo unspecified), for which the “activity change, negative = growth inhibition” value was 4.16% (inactive).

Take `COc1cc(SC)ccc1C(=O)NNC(=O)C1COc2ccccc2O1` (stereo unspecified): the “activity change, negative = growth inhibition” value was -5.11% (inactive). As for `CCOc1ccccc1N1C(=O)CC(Sc2nccc(C)n2)C1=O` (stereo unspecified), the Potency was 20.6 µM (active).

Consider `CCOC(=O)c1cc2occc2n1CC(=O)N1CCN(C(=O)c2ccco2)CC1`, for which the “activity change, negative = growth inhibition” value was -21.7% (inactive). Still for that read-out and setting: as for `Cc1cc(Nc2cccc(F)c2)n2ncnc2n1`, the figure is -1.84% (inactive). On to `COCCN1C2=C(COC(C)(C)C2)C(=S)NC1c1ccccc1` (stereo unspecified), for which the “activity change, negative = growth inhibition” value is 1.35% (inactive). Turning to `Cc1ccc(-n2c(C)cc(C(=O)CN3C(=O)C(=O)N(C4CCCC4)C3=O)c2C)cc1`, the Potency is 25.9 µM (active). As to `CCN(CC)CCNC(=O)Cn1ncc2c3ccccc3n(Cc3ccccc3C)c2c1=O`, the Potency was 25.9 µM (active). As for `CC(C)C(=O)Nc1cccc(NC(=O)c2ccc([N+](=O)[O-])cc2Cl)c1`, the “activity change, negative = growth inhibition” value was -16.9% (inactive). `Cc1c(C(=O)Nc2ccccc2Cl)oc2ccc(S(=O)(=O)N3CCC4(CC3)OCCO4)cc12`: the “activity change, negative = growth inhibition” value is -27.9% (inactive).

Regarding `CCOC(=O)N1CCN(C(=O)CSc2nnc(-c3c[nH]c4ccccc34)n2CCOC)CC1`, the Potency is 20.6 µM (active). With `CCC(C)NC(=O)Cn1c(=O)n(-c2ccc(Cl)cc2)c(=O)c2c3c(sc21)CCCC3` (stereo unspecified), the “activity change, negative = growth inhibition” value was -29% (inactive). Still for that read-out and setting: as for `Cc1ccc2c(c1)C1CN(C)CCC1N2C(=S)Nc1ccc(Cl)cc1Cl` (stereo unspecified), the figure is 0.632% (inactive). On to `COc1ccc(C(C#N)(CC(=O)O)c2cnccn2)cc1OC` (stereo unspecified), for which the “activity change, negative = growth inhibition” value is 2% (inactive).

`COCCNC(=O)Cn1cc(C(=O)c2cccs2)c2ccccc21`: the “activity change, negative = growth inhibition” value is 6.96% (inactive). As to `CCOc1ccc(-n2c(SCC(N)=O)nnc2-c2ccco2)cc1`, the “activity change, negative = growth inhibition” value is -102% (inactive). Take `CC(C)(C)NC(=O)CSc1nc(-c2ccc(F)cc2)cc(C(F)(F)F)n1`: the Potency is 18.4 µM (active). `Cc1ccc(N2C(=O)C(NC(=O)c3c(F)cccc3F)(C(F)(F)F)C3=C2CC(C)(C)CC3=O)cc1` (stereo unspecified): the Potency result was “inactive”.

For the origin of these results see PubChem BioAssay AID686978 (National Center for Advancing Translational Sciences (NCATS), 2013).
